Several values for one entry are separate records, joined by “and”; a condition that tells them apart may be missing. Identical values can stand only once. Compounds without any hit were thinned out: in the full panel of roughly 79,000, 15% have a hit. Cut-off read from the data, not from the text of the source: active = growth inhibition above about 70%; inactive = the rest.
Tests used:
[1] = NCI Yeast Anticancer Drug Screen. Data for the rad50 strain (AID 155);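 note: 0% = growth of vehicle-only cultures of the same strain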; details: S. cerevisiae rad50 strain growth inhibition, hits give high values; at 50.0 µM unless noted
Summary of the method: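 Inhibition values express reduced yeast growth in compound-treated cultures relative to vehicle-treated controls.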

[2] = NCI Yeast Anticancer Drug Screen. Data for the mec2-1 strain (AID 157); details: S. cerevisiae mec2-1 strain, hits give high values; at 50.0 µM unless noted
Summary of the method: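 Readout is yeast growth inhibition, normalised to vehicle-treated controls, in the mec2-1 strain exposed to compound.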

[3] = NCI Yeast Anticancer Drug Screen. Data for the sgs1 mgt1 strain (AID 161);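 note: 0% = growth of cultures given vehicle only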; details: S. cerevisiae sgs1 mgt1 strain, hits give high values; at 50.0 µM unless noted
Summary of the method: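 Percent growth inhibition was derived by comparing compound-exposed mutant yeast with vehicle-exposed cultures. The strain carries alterations in DNA damage repair.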

[4] = NCI Yeast Anticancer Drug Screen. Data for the cln2 rad14 strain (AID 165);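 note: 0% = growth equal to vehicle treated cultures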; details: S. cerevisiae cln2 rad14 strain, hits give high values; at 50.0 µM unless noted
Summary of the method: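 Relative to vehicle controls, growth inhibition of compound-treated cln2 rad14 yeast was recorded.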

[5] = NCI Yeast Anticancer Drug Screen. Data for the bub3 strain (AID 167); details: S. cerevisiae bub3 mutant strain, hits give high values; at 50.0 µM unless noted
Summary of the method: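 Steps: expose the mutant yeast strain to compound; grow alongside vehicle-treated cultures; measure growth; express inhibition against the vehicle cultures.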

[6] = NCI Yeast Anticancer Drug Screen. Data for the mlh1 rad18 strain (AID 175); details: S. cerevisiae mlh1 rad18 strain growth inhibition, hits give high values; at 50.0 µM unless noted
Summary of the method: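 Test agents were incubated with a yeast strain of defined genotype (DNA damage repair defect). Inhibition of growth was derived by comparison with vehicle-exposed cultures.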

Measured: growth inhibition

NC(=S)/N=C(/c1nc2ccc(Cl)cc2[nH]c1=O)C(O)c1ccccc1Cl (stereo not given)
inactive: [1] -2.85% | [2] -21.8% | [3] -20.2% | [4] 4.35% | [5] 22.5% | [6] 5.75%

O=C(Oc1ccc(Cl)cc1)c1ccc([N+](=O)[O-])cc1
inactive: [1] 12.2% | [2] 26.1% | [3] 9.9% | [4] 2.7% | [5] 8.65% | [6] 0.2%

COC1=C2C[C@H](C)C[C@H](OC)[C@H](O)[C@@H](C)/C=C(\C)[C@H](OC(N)=O)[C@H](OC)/C=C\C=C(/C)C(=O)NC(=C(/C=N/N3CCN(C)CC3)C1=O)C2=O
inactive: [1] 7.15% | [2] 0.05% | [3] -7.8% | [4] -8.75% | [5] 2.75% | [6] 18.8%

CCCCCC1CC(=O)NC1C(=O)O (stereo not given)
inactive: [1] -2.75% | [2] 1.25% | [3] -10.8% | [4] -8.8% | [5] -1.15% | [6] -8.95%

CC1(C)COC2(CCCCC2)OC1
inactive: [1] 12.8% | [2] 4.4% | [3] -10.6% | [4] -30.1% | [5] -1.7% | [6] 8.95%

O=C(N/N=C(\c1nc2ccc(Cl)cc2[nH]c1=O)C(O)c1ccccc1Cl)c1ccncc1 (stereo not given)
inactive: [1] 16.6% | [2] 20% | [3] 8.7% | [4] 18.7% | [5] 30.9% | [6] 37%

CC(=O)OCC1C2C=CC(C2)C1COC(C)=O (stereo not given)
inactive: [1] 2.2% | [2] -4.8% | [3] -5.1% | [4] -47.1% | [5] -2.9% | [6] 2.1%

CCN(CC)CCCC(C)NCC1C(O)CCC2CN3CCc4c([nH]c5ccccc45)C3CC21 (stereo not given)
inactive: [1] 23.8% | [2] 9.45% | [3] 25.2% | [4] 23.6% | [5] 18.6% | [6] 25.1%

COc1ccc(C=O)cc1OCc1ccccc1
inactive: [1] -10.2% | [2] -29.4% | [3] -3.15% | [4] -7.35% | [5] -18.2% | [6] 7.55%

CC1Sc2ccccc2-c2[nH]c3ccccc3c21 (stereo not given)
inactive: [1] 32.8% | [2] 49% | [3] 16% | [4] 5% | [5] 31.7% | [6] 66.1%

Cc1cc[n+](CCC(N)=O)cc1
inactive: [1] -10.8% | [2] -30.8% | [3] -3% | [4] 1.85% | [5] -16.9% | [6] -19.9%

C=C(Br)CNC(=O)C(O)(c1ccccc1)c1ccccc1
inactive: [1] -4.15% | [2] 3.65% | [3] 0% | [4] -15.6% | [5] 5.15% | [6] -16.9%

CS(=O)(=O)Nc1c(-c2ccccc2)oc2ccccc2c1=O
inactive: [1] -12.1% | [2] -0.8% | [3] -6.5% | [4] -33.6% | [5] 11.3% | [6] -3.85%

CC(=O)OC(C(N)=O)c1ccccc1 (stereo not given)
inactive: [1] -0.7% | [2] -0.7% | [3] -3.3% | [4] -9.7% | [5] 3.45% | [6] -2.95%

CN1C2=NC(=O)NC(=O)C23OC3c2ccccc21 (stereo not given) (tested in a mixture with another compound)
inactive: [1] 6.35% | [2] 12% | [3] -0.45% | [4] 14.7% | [5] 1.75% | [6] 18.9%

CN(C)c1ccc(/C=C2\C(=O)/C(=C\c3ccc(N(C)C)cc3)c3ccccc32)cc1
inactive: [1] 2.95% | [2] -4.25% | [3] -13.8% | [4] -12.5% | [5] 1.05% | [6] 2.95%

CC12C(=C(C#N)C(=N)N1c1ccc(Cl)c(Cl)c1)C=C(O)CC2SCCS(=O)(=O)O (stereo not given)
inactive: [1] 13.2% | [2] 1.4% | [3] -1% | [4] 27.4% | [5] -11.4% | [6] 10.8%

CC(=O)OCC1OC(n2c(-c3ccc(C)cc3)cc(-c3ccco3)c(C#N)c2=O)C(OC(C)=O)C(OC(C)=O)C1OC(C)=O (stereo not given)
inactive: [1] 10.6% and -5.75% | [2] 10.6% and -5.75% | [3] 20.6% and 4.95% | [4] 13.5% and -16.8% | [5] 27.4% and -4.4% | [6] 14.4% and 9.7%

Cc1ccccc1S(N)(=O)=O
inactive: [1] -17.7% | [2] -28.1% | [3] -22.6% | [4] -42.2% | [5] -6.95% | [6] 3.25%

CC(=O)c1cccc(NC(=O)CCCCCCCCC(=O)Nc2cccc(C(C)=O)c2)c1
inactive: [1] -5.7% | [2] -0.7% | [3] -1.55% | [4] -49.5% | [5] -1.2% | [6] 2.95%

Reference: PubChem BioAssay (NCI)
